# The sample as a whole holds a higher share of hits than the screen did.
# Pf apPOL inh – Pf-apPOL inhibitors, biochemical, fluorescence. AID 1794808, 2022. 210,000 compounds, 0.25% hits. Recombinant Pf-apPOL, molecular beacon fluorescence, 1.5 h. inhibition, % at 10 µM
# mHTT-CaM PPI inh – mutant huntingtin-calmodulin interaction inhibitors – biochemical, AlphaScreen, primary screen; AlphaScreen His-mHTT/GST-CaM binding, luminescence; inhibition, % at 15 µM; 190,000 compounds, 3.6% hits; AID 1671202, 2021;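 also: 0% = both proteins with DMSO and 100% = one protein alone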
# Numbers without * were called inactive; / = no result shown; ! = a repeat was not active. Rule as the data show it: active = inhibition above about 50%; inactive = the rest.
SMILES,Pf apPOL inh,mHTT-CaM PPI inh
Cc1cc(/C=C2\NC(=O)NC2=O)c(C)n1-c1ccc(Cl)c(Cl)c1,-2.9,100.0*
Nc1nc(-c2ccc(-c3ccccc3)cc2)cs1,-0.3,44.9
O=C(O)c1ccc2c3c1C1C=CCC1CN3CC1CC=CC21 (stereo unspecified),11.7,16.0
COc1ccc(N2CN=c3s/c(=C\c4ccc(I)o4)c(=O)n3C2)cc1,-0.7,12.0
O=C(Nc1ccccc1O)/C(=C1\Nc2ccc([N+](=O)[O-])cc2N1)[N+](=O)[O-],5.2,20.0
N#CC1=C(N)N(c2c(F)cccc2F)C2=C(C(=O)CCC2)C1c1ccccc1F (stereo unspecified),-3.1,8.0
C[C@@]12CCC=C[C@H]1[C@H](c1ccc(/C=C/c3ccccc3)cc1F)N(Cc1ccccc1)C2=O,-1.4,16.6
COc1cccc(Nc2nc(-c3cc(C)ccc3C)cs2)c1,-2.0,62.6*
Cc1cccc(N2C(N)=C(C#N)C(c3cccs3)C3=C2CC(C)(C)CC3=O)c1 (stereo unspecified),-4.5,33.0
Cc1cccc(OCCOCCOc2ccccc2/C=C2\C(=O)NN(c3ccccc3)C2=O)c1,-14.9,0.0
CCOCC(=O)N1CCC(O)(c2ccccc2)C(N2CCCC2)C1 (stereo unspecified),2.8,7.6
OC(CNC1CCCCC1)CSCC(O)CNC1CCCCC1 (stereo unspecified),/,-7.7
Cc1cccc(NC(=O)c2sc3nc(-c4ccccc4)cn3c2C)n1,-0.7,50.0*
COCCn1c(C2CCN(S(=O)(=O)c3cc(C)ccc3C)C2)nc2cccnc21 (stereo unspecified),-3.2,13.3
O=c1[nH]c2c(=O)[nH]c(=S)[nH]c2nc1C=C(O)c1ccccc1,89.8*,/
CCn1c(=O)c(N2CCN(C(=O)COc3ccc(Cl)cc3C)CC2)nc2ccncc21,4.4,60.8*
COc1ccc(C=CC(=O)c2cc(C)ccc2O)c(OC)c1,-4.8,67.2*
OC(COCCC12CC3CC(CC(C3)C1)C2)CN1CCN(c2ccccn2)CC1 (stereo unspecified),2.3,36.7
COc1ccccc1NS(=O)(=O)c1cc(C(=O)Nc2ccccc2)ccc1C,5.7,14.5
COc1ccc(NC(=O)Cn2ccc3c(=O)[nH]ccc32)cc1,52.6*,17.5
Cn1c(=O)c(N2CCN(C(=O)COc3ccc(Cl)cc3)CC2)nc2ccncc21,6.1,20.1
O=C(CN1C(=O)S/C(=C\c2ccc(Br)cc2)C1=O)Nc1ccc(O)cc1,-0.9,52.0*
CC(C)Oc1ccc(Oc2nc(NC3CC3)nc(N(C)C)n2)nn1,/,-1.8
COC(=O)C12CC3CC(CC(NC(=O)c4ccc(Cn5ccnc5)cc4)(C3)C1)C2,-0.9,0.4
O=C(CSc1nc(-c2ccccc2)c(-c2ccccc2)o1)N1CCOCC1,9.9,56.0*!
SMILES,Pf apPOL inh,mHTT-CaM PPI inh
Cc1ccc(C(=O)N2CCC(CCNS(=O)(=O)c3cccc(C)c3)CC2)cc1,1.1,44.4
N#Cc1c2c(c(NCCN3CCOCC3)n3c1nc1ccccc13)CCCC2,-1.1,-4.0
COCCn1cc2c3c(cccc31)CN(C(=O)c1ccccc1Cl)CC2,0.8,26.7
CC(=O)c1cc(C#N)c(SCC(=O)c2ccc(Cl)cc2)nc1C,4.4,-6.0
CC1CCN(S(=O)(=O)N2CCCC(C(=O)NC(C)C)C2)CC1 (stereo unspecified),94.8*,4.0
Cc1c(Cl)cccc1S(=O)(=O)N1CCN(Cc2noc3ccccc23)CC1,-1.8,-26.2
CCc1nnc(NC(=O)CSc2ncccn2)s1,-0.4,-4.8
CCC(C(=O)O)N1C(=O)C(=CC=Cc2ccco2)SC1=S (stereo unspecified),93.5*,41.3
Cc1ccc(Cl)cc1NC(=O)CCCCCN1C(=O)c2cccc([N+](=O)[O-])c2C1=O,0.0,15.0
NC(=O)c1oc2ccccc2c1NC(=O)C1CCCN1S(=O)(=O)c1ccc(F)cc1 (stereo unspecified),-6.5,66.9*
CCOc1ccccc1C=C1Oc2c(ccc(O)c2CN(C)C)C1=O,-7.0,5.3
COc1ccc(C(NC(C)=O)c2ccc3cccnc3c2O)cc1 (stereo unspecified),4.1,100.0*
O=C(c1cccs1)N1CCN(c2ccc([N+](=O)[O-])c(NCc3ccco3)c2)CC1,-4.9,6.2
CCCc1oc2cc(OCC(=O)OC)c(CC)cc2c(=O)c1-c1ccc2c(c1)OCCCO2,-0.8,-1.1
COc1ccc(C=C2SC(=S)N(CCC(=O)O)C2=O)c(OC)c1,-5.8,7.8
CCOc1ccc(-n2c(SCC(=O)NCC3CCCO3)nc3n[nH]c(C)c3c2=N)cc1 (stereo unspecified),-1.2,9.0
COc1ccc(C(=O)NC2CCN(C(=O)c3cc(-c4cccs4)[nH]n3)CC2)c(OC)c1,-13.2,-3.5
O=c1[nH]c(=O)n(-c2ccc(Cl)cc2)c(O)c1C=C1C=Nc2ccc(Br)cc21,7.5,12.0
Cc1ccc(CN=Cc2[nH]c3ccc(Br)c(Cl)c3c2O)cc1,-0.9,21.0

# Screening data deposited in PubChem BioAssay by University of Kansas High Throughput Screening Laboratory.
